The text below walks through data of PubChem BioAssay (EPA / NIEHS).

Each structure is given as a SMILES string. Values joined by “and” are separate entries in the source; they are usually repeats but may differ in a detail not shown here. Identical values can stand only once. Inconclusive results are not listed. Active and inactive are the calls of the source. Rule for the calls, unless noted: active = hit-call score of the fitted dose curve at least 0.9, where 1 is the maximum; inconclusive = response in the unintended direction; inactive = score below 0.9.

The target of one assay is THRA (gene 7067) (UniProt P10827). As to the kind of experiment: TOX21_TRA_COA_Agonist_Followup_ratio: Tox21 Thyroid Hormone Receptor alpha Agonism through Coactivator Recruitment Follow-Up Assay, Ratio (AID 2283948; active = hit-call score of the fitted dose curve at least 0.9, where 1 is the maximum; inactive = score below 0.9). An outline of the steps:
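Cell-free TR-FRET coactivator recruitment: GST-tagged TRα LBD (2.5 nM) with 0.10% BSA was incubated with compound, then fluorescein-SRC-2 peptide (200 nM) and Tb-anti-GST antibody (2 nM) added. 520:495 nm ratio normalized to DMSO (0%) and T3 (100%).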

Assay [1] has as its target THRB (gene 7068) (UniProt P10828). The assay can be described thus: TOX21_TRB_BLA_Agonist_Followup_ratio: Tox21 Thyroid Hormone Receptor beta Agonism Beta-lactamase (BLA) Follow-Up Assay, Ratio (AID 2283954). An outline of the steps:
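Human TRβ LBD–GAL4 DBD fusion in GeneBLAzer UAS-bla HEK293T cells; 11 concentrations in triplicate, 18 h at 37°C/5% CO2, T3 as agonist control. CCF4-AM substrate 2 h at room temperature; 460:530 nm ratio fitted for gain of signal versus DMSO.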

A short description of assay [2]: TOX21_TRB_BLA_Agonist_Followup_viability: Viability Assessment in the Tox21 Thyroid Hormone Receptor beta Agonism Beta-lactamase (BLA) Follow-Up Assay (AID 2283956). An outline of the steps: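 TRb-bla HEK293T cells (GAL4-DBD/human TRb LBD) in 2% charcoal-stripped FBS medium were exposed 18 h at 37C to 11 concentrations in triplicate. CellTiter-Glo ATP luminescence was read after 30 min at room temperature, with bidirectional fitting against DMSO.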

For assay [3], the target named is THRB (gene 7068) (UniProt P10828). As to the kind of experiment: TOX21_TRB_COA_Agonist_Followup_ratio: Tox21 Thyroid Hormone Receptor beta Agonism through Coactivator Recruitment Follow-Up Assay, Ratio (AID 2283963; active = hit-call score of the fitted dose curve at least 0.9, where 1 is the maximum; inactive = score below 0.9). An outline of the steps:
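Agonism is measured as coactivator recruitment in a purified-protein TR-FRET format, using GST-TRβ LBD at 5.0 nM, fluorescein-SRC-2 peptide at 200 nM and Tb-labeled anti-GST antibody at 2 nM. Values are 520:495 nm ratios relative to DMSO (0%) and T3 (100%).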

For assay [4], the target named is Retinoic acid receptor RXR-alpha (Homo sapiens) (UniProt P19793). The assay can be described thus: TOX21_TR_RXR_BLA_Agonist_Followup_ratio: Tox21 Thyroid Hormone Receptor beta Retinoid X Receptor alpha (RXRa) Agonism Beta-lactamase (BLA) Follow-Up Assay, Ratio (AID 2283968). A digest of the protocol:
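RXRa-UAS-bla HEK293T cells (GAL4 beta-lactamase reporter) were treated with compounds at 11 concentrations in triplicate for 16 h at 37C/5% CO2, then loaded with CCF4-AM substrate for 2 h at room temperature; activity is the 460:530 nm ratio versus DMSO baseline.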

The nature of assay [5]: TOX21_TR_RXR_BLA_Agonist_Followup_viability: Viability Assessment in the Tox21 Thyroid Hormone Receptor beta Retinoid X Receptor alpha (RXRa) Agonism Beta-lactamase (BLA) Follow-Up Assay (AID 2283970). A digest of the protocol: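 RXRa-UAS-bla HEK293T cells seeded at 2,500/well in phenol red-free DMEM with 2% charcoal-stripped FBS, exposed to compound 16h at 37C/5% CO2 in qHTS. Viability read by CellTiter-Glo ATP luminescence; bidirectional fitting against DMSO baseline, signal loss indicating cytotoxicity.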

Assay [6] deals with Nucleoli Translocation, AR (gene 367) (UniProt P10275). The assay can be described thus: UPITT_HCI_U2OS_AR_TIF2_Nucleoli_Antagonist: University of Pittsburgh U2OS Androgen Receptor-Transcriptional Intermediary Factor 2 (AR-TIF2) Antagonism High Content Imaging Assay for Nucleoli Translocation (AID 2283997). An outline of the steps:
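U2OS cells co-expressing red-fluorescent-tagged human AR and green-fluorescent-tagged TIF2, imaged by high-content microscopy for nucleolar red fluorescence. Antagonist mode against DHT; primary screen at 20 uM final (0.2% DMSO).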

For assay [7] the target is unchanged. The assay can be described thus: UPITT_HCI_U2OS_AR_TIF2_Nucleoli_Agonist: University of Pittsburgh U2OS Androgen Receptor-Transcriptional Intermediary Factor 2 (AR-TIF2) Agonism High Content Imaging Assay for Nucleoli Translocation (AID 2283998). An outline of the steps:
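Nucleolar translocation of AR-RFP, with TIF2-GFP coexpressed in human osteosarcoma U2OS, imaged by high-content fluorescence. Compounds tested singly at 20 uM final, confirmed in triplicate, then titrated 0.195–50 uM final; gain-of-signal relative to DMSO.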

Assay [8] addresses Ratio of Nucleoli Translocation and Cytoplasm, AR (gene 367) (UniProt P10275). As to the kind of experiment: UPITT_HCI_U2OS_AR_TIF2_Nucleoli_Cytoplasm_Ratio_Antagonist: University of Pittsburgh U2OS Androgen Receptor-Transcriptional Intermediary Factor 2 (AR-TIF2) Antagonism High Content Imaging Assay for Ratio of Nucleoli Translocation and Cytoplasm (AID 2283999).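 Note: antagonists lower the DHT-driven ratio of nucleolar to cytoplasmic red signal.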 A digest of the protocol:
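U2OS cells expressing RFP-tagged human AR and GFP-tagged TIF2; compounds tested at 20 uM final (0.2% DMSO) in primary screen, 0.195–50 uM (0.5% DMSO) for concentration response. Readout: nucleolar-to-cytoplasmic red fluorescence ratio by high-content imaging, fitted relative to DHT.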

For assay [9] the target is unchanged. The assay can be described thus: UPITT_HCI_U2OS_AR_TIF2_Nucleoli_Cytoplasm_Ratio_Agonist: University of Pittsburgh U2OS Androgen Receptor-Transcriptional Intermediary Factor 2 (AR-TIF2) Agonism High Content Imaging Assay for Ratio of Nucleoli Translocation and Cytoplasm (AID 2284000).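 Note: hits raise the red nucleolar to cytoplasm ratio above vehicle.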 A digest of the protocol:
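U2OS cells expressing RFP-tagged human AR and GFP-tagged TIF2; high-content imaging ratio of nucleolar to cytoplasmic red fluorescence, fitted as gain of signal vs DMSO. Single point at 20 uM final (0.2% DMSO); concentration-response 0.195-50 uM final (0.5% DMSO).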

A further assay concerns DIO1 (gene 1733). As to the kind of experiment: CCTE_GLTED_hDIO1: CCTE's human Deiodinase 1 (DIO1) Inhibition Assay, Great Lakes Toxicology and Ecology Division (GLTED) Lab (AID 2283987).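 Note: isolated human DIO1 enzyme in a cell-free setup rather than cells; enzyme activity read as free iodide liberated from substrate via Sandell-Kolthoff colorimetry.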 An outline of the steps: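 Inhibition read as reduced iodide release: after 3 h of human DIO1 with chemical, free iodide is quantified colorimetrically (Sandell-Kolthoff cerium/arsenic reaction). Triplicate plates, DMSO baseline.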

Assay [10] can be described thus: CCTE_Simmons_MITO_basal_resp_rate: CCTE's HepG2 Seahorse XF Respirometric Screening Assay at Basal Respiratory State, Simmons Lab (AID 2284001; active = hit-call score of the fitted dose curve at least 0.9, where 1 is the maximum; inactive = score below 0.9). As to conditions: actives raise or lower the signal. An outline of the steps:
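HepG2 oxygen consumption on Seahorse XF96 after compound injection, 7 concentrations 125 nM–100 uM final, reads every 6 min over 72 min. Triplicate biological replicates; bidirectional fit vs DMSO; fenpyroximate and 2,4-dinitrophenol controls.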

The nature of assay [11]: TOX21_PR_LUC_Followup_Agonist_viability: Viability Assessment in the Tox21 HEK293 Progesterone Receptor (PR) Agonism Luciferase Follow-Up Assay (AID 2283941).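 Note: loss of signal means cytotoxicity so actives lower viability.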 A digest of the protocol:
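HEK293-PR-A-luc cells, pre-cultured 5 days in 10% charcoal-stripped FBS, were seeded at 3,000 cells/well, rested 5 h at 37C, then given compound in DMSO for 16 h at 37C. Cellular ATP was read by CellTiter-Glo luminescence; signal loss indicates cytotoxicity.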

Chain of Ratio of Nucleoli Translocation and Cytoplasm, AR (gene 367) (P10275 whole entry, looked up): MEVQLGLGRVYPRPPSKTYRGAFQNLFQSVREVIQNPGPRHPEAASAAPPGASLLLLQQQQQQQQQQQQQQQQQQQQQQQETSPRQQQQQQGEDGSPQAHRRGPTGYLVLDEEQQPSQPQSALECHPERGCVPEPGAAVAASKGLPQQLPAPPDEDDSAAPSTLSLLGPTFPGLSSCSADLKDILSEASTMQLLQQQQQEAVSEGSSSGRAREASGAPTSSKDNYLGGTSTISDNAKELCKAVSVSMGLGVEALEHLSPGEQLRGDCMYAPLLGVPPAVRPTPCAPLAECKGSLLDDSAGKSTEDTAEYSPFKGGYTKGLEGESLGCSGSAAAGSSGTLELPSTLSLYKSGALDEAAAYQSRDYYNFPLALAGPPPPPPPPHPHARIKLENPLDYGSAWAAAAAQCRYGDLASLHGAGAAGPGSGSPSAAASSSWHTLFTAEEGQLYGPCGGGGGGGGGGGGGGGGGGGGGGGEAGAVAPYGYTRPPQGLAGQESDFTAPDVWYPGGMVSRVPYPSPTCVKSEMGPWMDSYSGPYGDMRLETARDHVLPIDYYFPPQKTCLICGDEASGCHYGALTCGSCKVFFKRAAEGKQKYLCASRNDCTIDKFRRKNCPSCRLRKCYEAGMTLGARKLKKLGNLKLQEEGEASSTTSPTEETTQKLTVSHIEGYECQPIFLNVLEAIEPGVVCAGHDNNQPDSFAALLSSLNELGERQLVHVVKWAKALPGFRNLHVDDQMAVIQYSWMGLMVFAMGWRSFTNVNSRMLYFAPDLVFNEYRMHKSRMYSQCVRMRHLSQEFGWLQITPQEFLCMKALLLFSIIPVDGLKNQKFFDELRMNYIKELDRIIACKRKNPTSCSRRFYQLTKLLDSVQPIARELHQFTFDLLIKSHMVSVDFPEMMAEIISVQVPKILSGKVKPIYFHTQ
Chain of Nucleoli Translocation, AR (gene 367) (P10275 whole entry, looked up): as above
Chain of THRB (gene 7068) (P10828 whole entry, looked up, the tested form may be a part): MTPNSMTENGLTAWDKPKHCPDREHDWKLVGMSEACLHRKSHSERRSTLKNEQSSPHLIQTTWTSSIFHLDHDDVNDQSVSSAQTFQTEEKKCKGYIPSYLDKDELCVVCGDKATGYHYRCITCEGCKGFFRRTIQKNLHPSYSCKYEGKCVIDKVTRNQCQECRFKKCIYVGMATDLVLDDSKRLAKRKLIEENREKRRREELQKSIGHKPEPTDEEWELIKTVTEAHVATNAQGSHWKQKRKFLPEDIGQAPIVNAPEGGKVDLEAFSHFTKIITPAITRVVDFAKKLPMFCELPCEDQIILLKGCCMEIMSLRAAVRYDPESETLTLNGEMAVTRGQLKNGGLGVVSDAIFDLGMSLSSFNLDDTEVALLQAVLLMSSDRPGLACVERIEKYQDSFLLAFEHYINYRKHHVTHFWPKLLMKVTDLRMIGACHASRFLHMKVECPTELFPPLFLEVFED
Chain of Retinoic acid receptor RXR-alpha (Homo sapiens) (P19793 whole entry, looked up, the tested form may be a part): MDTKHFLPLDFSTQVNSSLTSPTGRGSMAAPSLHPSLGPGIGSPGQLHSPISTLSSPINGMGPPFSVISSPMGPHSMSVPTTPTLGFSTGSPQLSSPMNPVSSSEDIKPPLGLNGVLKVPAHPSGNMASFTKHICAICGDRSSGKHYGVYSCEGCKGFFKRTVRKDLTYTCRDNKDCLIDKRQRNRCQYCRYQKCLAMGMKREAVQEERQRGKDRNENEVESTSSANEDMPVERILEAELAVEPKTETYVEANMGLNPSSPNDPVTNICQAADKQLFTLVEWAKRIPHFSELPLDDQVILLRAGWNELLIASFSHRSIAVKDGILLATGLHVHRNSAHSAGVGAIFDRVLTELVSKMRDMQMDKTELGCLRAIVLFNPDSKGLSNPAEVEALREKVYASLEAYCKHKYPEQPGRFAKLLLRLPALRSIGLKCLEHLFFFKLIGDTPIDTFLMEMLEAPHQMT
Chain of THRA (gene 7067) (P10827 whole entry, looked up, the tested form may be a part): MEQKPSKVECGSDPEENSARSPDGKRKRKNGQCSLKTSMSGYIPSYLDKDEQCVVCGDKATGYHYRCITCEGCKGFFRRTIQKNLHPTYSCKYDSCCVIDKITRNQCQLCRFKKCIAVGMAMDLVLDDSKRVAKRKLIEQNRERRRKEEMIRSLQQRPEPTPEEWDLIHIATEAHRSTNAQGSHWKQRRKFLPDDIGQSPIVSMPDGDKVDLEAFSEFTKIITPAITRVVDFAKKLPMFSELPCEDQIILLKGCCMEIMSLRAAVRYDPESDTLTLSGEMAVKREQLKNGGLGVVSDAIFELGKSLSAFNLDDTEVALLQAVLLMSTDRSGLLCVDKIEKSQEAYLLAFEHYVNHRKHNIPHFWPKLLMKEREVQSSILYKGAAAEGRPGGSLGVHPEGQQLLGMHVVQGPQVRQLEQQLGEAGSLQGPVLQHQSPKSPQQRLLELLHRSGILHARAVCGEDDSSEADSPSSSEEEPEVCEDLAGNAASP

Turning to `O=C(O)C(Cl)Cl`, the outcome (with THRA (gene 7067); with THRB (gene 7068) [1]; in [2]; with THRB (gene 7068) [3]; in [4]; in assay [5]) was inactive.
In the case of `CCCCN(CC)C(=O)SCCC`, the result in assay [6], in assay [7], in [8] and in [9] was inactive.
The term AC50 denotes the concentration at which the activity in the assay is half-maximal. As for `ClC(Cl)=C(c1ccc(Cl)cc1)c1ccccc1Cl`, in assay [6], the AC50 was 50 µM (active) and 9.92 µM (active). In addition, the call in assay [7], in [8] and in assay [9] was inactive.
Consider `COC(=O)C(F)(F)C(F)(F)OC(F)(C(F)(F)F)C(F)(F)OC(F)=C(F)F` (stereo not given), for which the AC50 in the assay on DIO1 (gene 1733) is 0.494 µM (active).
Turning to `c1cc2c3c(cccc3c1)CC2`, the call in [6], in [8] and in assay [9] was inactive.
Consider `[N-]=[N+]=[N-]`, for which the outcome in assay [6], in assay [7], in assay [8], in assay [9] and in assay [10] was inactive.
Take `O=P(OCC(Br)CBr)(OCC(Br)CBr)OCC(Br)CBr` (stereo not given): the call in assay [6], in [7], in assay [8] and in [9] was inactive.
In the case of `Cc1ccc(N)cc1N`, the compound was called inactive in assay [10].
Consider `CCNc1nc(Cl)nc(NC(C)(C)C)n1`, for which the compound was called inactive in [6], in assay [7] and in assay [9].
Consider `CCCCCCCc1ccc(O)cc1`, for which the AC50 is 77 µM (active) with DIO1 (gene 1733); 60.7 µM (active) in assay [6]; 19.2 µM (active) in assay [7]; 79.6 µM (active) in assay [8]; 28.9 µM (active) in assay [9]; 40.4 µM (active) in assay [10].
As for `CC1(C)CN=C(NN=C(/C=C/c2ccc(C(F)(F)F)cc2)/C=C/c2ccc(C(F)(F)F)cc2)NC1`, the concentration at half-maximal activity (AC50) in [6] was 9.92 µM (active). In addition, the compound was classed as inactive in assay [7], in assay [8] and in assay [9].
As to `Clc1ccc(Oc2ccccc2)cc1`, in assay [6], the result was inactive.
Take `CC(C)(C)c1ccc(O)cc1`: in assay [10], the AC50 was 37.2 µM (active).
Take `ClC(Cl)(Cl)c1ccccc1`: the outcome in [10] was inactive.
Turning to `CCOP(=S)(Oc1ccc([N+](=O)[O-])cc1)c1ccccc1` (stereo not given), the compound was classed as inactive in [11].
